TIM10 inh – growth inhibitors of isogenic TIM10 control yeast, primary screen, counter-screen for tim10-1 yeast inhibitor project, luminescence, uHTS. S. cerevisiae TIM10 strain growth, BacTiter-Glo luminescence, 24 h. inhibition, % at 10 µM. actives 1.4% (n = 330,000);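 active means inhibition of 40% or more at the single tested concentration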;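 further: wild-type TIM10 isogenic control strain grown at permissive 25 °C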
Mdm2-MdmX inh – inhibitors of human Mdm2-MdmX association, primary screen, cell-based, luminescence, split luciferase, SaOS-2, uHTS. Protein Mdm4 (Homo sapiens) + E3 ubiquitin-protein ligase Mdm2 (Homo sapiens), …. SaOS-2 split-luciferase Mdm2/MdmX complementation. inhibition, % at 8 µM. actives 3% (n = 330,000). AID 485346, 2010;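 active means inhibition of at least 50% at 8 µM in the primary screen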
Target sequence (O15151 whole entry, looked up): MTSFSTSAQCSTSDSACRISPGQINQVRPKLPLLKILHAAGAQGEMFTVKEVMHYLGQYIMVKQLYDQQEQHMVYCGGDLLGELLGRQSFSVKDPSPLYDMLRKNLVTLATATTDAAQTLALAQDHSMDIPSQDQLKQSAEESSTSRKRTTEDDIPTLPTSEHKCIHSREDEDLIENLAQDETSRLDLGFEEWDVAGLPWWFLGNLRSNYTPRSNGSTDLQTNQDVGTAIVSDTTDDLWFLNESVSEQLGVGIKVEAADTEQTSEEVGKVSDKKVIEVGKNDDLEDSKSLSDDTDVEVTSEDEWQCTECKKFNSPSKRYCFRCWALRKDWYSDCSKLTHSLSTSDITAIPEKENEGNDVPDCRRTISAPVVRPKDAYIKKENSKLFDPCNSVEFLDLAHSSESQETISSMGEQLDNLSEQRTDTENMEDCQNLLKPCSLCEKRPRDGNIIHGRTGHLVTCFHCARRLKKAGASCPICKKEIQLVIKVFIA
Target sequence (Q00987 whole entry, looked up): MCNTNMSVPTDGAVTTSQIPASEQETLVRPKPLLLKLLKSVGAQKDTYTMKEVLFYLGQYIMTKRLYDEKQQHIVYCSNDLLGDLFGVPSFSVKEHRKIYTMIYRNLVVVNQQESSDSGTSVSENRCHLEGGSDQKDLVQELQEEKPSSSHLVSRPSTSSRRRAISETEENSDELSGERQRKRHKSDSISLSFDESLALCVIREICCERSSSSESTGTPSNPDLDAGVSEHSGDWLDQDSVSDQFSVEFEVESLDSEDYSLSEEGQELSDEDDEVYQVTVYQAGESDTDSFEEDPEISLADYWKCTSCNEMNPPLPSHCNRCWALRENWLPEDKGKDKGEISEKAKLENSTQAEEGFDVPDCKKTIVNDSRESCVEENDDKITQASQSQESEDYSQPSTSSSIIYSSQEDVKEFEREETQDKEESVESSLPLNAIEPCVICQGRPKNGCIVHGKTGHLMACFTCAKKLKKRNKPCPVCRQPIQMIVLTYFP
tim23-1 inh – growth inhibitors of tim23-1 mutant yeast, primary screen, luminescence, uHTS; inhibition, % at 20 µM; actives 1.3% (n = 330,000); S. cerevisiae tim23-1 growth, BacTiter-Glo luminescence, 24 h; AID 463212, 2010;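 active means growth inhibition of the mutant yeast at or above 50%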;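 further: temperature-sensitive mutant grown at 25 °C; plate controls were DMSO-treated mutant yeast for no effect and medium wells lacking yeast for full effect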
tim10-1 inh – growth inhibitors of tim10-1 mutant yeast, primary screen, luminescence, uHTS; S. cerevisiae tim10-1 ts strain growth, BacTiter-Glo, 24 h; inhibition, % at 20 µM; actives 2.2% (n = 330,000);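 active means inhibition of at least 40%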;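 further: mutant grown at 25 °C; 0% = DMSO wells with yeast and 100% = wells holding no yeast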
MPTP inh – mitochondrial permeability transition pore inhibitors, primary screen, biochemical, isolated mouse mitochondria, absorbance; AID 602449, 2012; inhibition, % at 10 µM; actives 1.4% (n = 360,000); Ca2+ swelling absorbance, 30 min;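 active means inhibition of 50% or more, scaled per plate between neutral and stimulator controls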;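 further: 0% = DMSO wells given calcium and 100% = 1 mM EGTA wells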
tim10 confirm – growth inhibitors of wild-type TIM10 yeast, confirmation, counter-screen for tim10-1 synthetic lethality project, single concentration, luminescence, S. cerevisiae; shares compounds with TIM10 inh; S. cerevisiae tim10 strain growth, BacTiter-Glo luminescence, 24 h; inhibition, % at 10 µM; actives 63% (n = 4,600);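 active means inhibition of yeast growth at or above a set limit in either of two replicates at 10 µM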;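 further: this counterscreen used the strain with wild-type TIM10; 0% = yeast with DMSO and 100% = medium wells lacking yeast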
* hit, by the source's call; . = no result given. The list is not random: actives were taken first. Their share in the collection is about 6.3%.

SMILES | TIM10 inh | Mdm2-MdmX inh | tim23-1 inh | tim10-1 inh | MPTP inh | tim10 confirm
CS(=O)(=O)NCCNc1ncc(C(F)(F)F)cc1Cl | -6 | 8 | 8 | 4 | 0 | .
CCOC(=O)CN(C(=O)c1snc(C(N)=O)c1N)C(C(=O)NCCC(C)C)c1ccc(C)cc1 (stereo unspecified) | . | . | . | . | 0 | .
COc1ccc(-c2cc(=NC(CC(C)C)C(=O)O)c3cc(C)ccc3o2)cc1 (stereo unspecified) | 61* | -157 | 29 | 31 | -6 | 44*
CCOC(=O)c1c(CN2CCOCC2)n(-c2ccccc2)c2cc(Br)c(O)c(CN(C)C)c12 | 57* | 40 | 35 | 38 | 4 | 40*
CSc1cccc(NC(=S)NN(C)C)c1 | -10 | -17 | 5 | 22 | 2 | .
COCCN(Cc1ccccc1)C(=S)Nc1ccc(Cl)cc1 | 41* | 12 | 38 | 28 | 1 | 40*
CC(C)(C)S(=O)N1Cc2cc(C(=O)N3CCc4ccccc4C3)nc(-c3cccc(-c4cccnc4)c3)c2[C@@H]1CCO (stereo partly specified) | . | . | . | . | 0 | .
CN(C)S(=O)(=O)c1cccc(NC(=S)N/N=C/c2cccc(O)c2)c1 | 11 | -48 | 3 | 8 | 2 | .
CCC(=O)Nc1cc(-c2nn(C)c(=O)c3ccccc23)ccc1N1CCOCC1 | 5 | 15 | 14 | 13 | 0 | .
COc1ccc(-c2cc(C(=O)N3CCN(c4ccccc4)CC3)no2)cc1OC | 42* | 20 | -4 | 23 | 1 | 20
CCCCN1C(=O)C(CC(=O)NCc2cccs2)CC(C(=O)N(C(C)C)C(C)C)=C1C (stereo unspecified) | . | . | . | . | 0 | .
COC(=O)C1(C(=O)OC)C/C=C\CN(S(=O)(=O)c2ccccc2[N+](=O)[O-])CC1 | . | . | . | . | 0 | .
O=C(Nc1nccs1)c1csc2c1CCCC2 | 57* | -11 | 16 | 35 | -2 | 44*
CN1NC(c2ccccc2)NN(C)C1=O | . | . | . | . | 0 | .
S=c1[nH]nc(-c2cc3ccccc3o2)n1Cc1ccccc1 | 52* | 29 | 45 | 33 | 3 | 48*
Fc1ccc2[nH]c3c(c2c1)CN(C(=S)NCc1ccccc1)CC3 | 41* | -6 | 49 | 29 | 3 | 38*
CC1(C(=O)NC2CCCC2)CCC(=O)N1CCc1c[nH]c2ccccc12 (stereo unspecified) | . | . | . | . | 0 | .
CCOC(=O)[C@]12CCCC=C1N(CCC1=CCCCC1)C(=O)[C@H](CC(=O)NCc1cccc3ccccc13)C2 | . | . | . | . | 2 | .
Cc1ccccc1-c1cc2c(nn1)-c1ccccc1C2=O | 44* | -32 | 44 | 28 | 0 | 30*
O=C(/C=C/[C@H]1O[C@@H](n2cnc3c(NC(=O)c4ccccc4)ncnc32)[C@H](O)[C@@H]1O)NCC1CCCO1 (stereo partly specified) | . | . | . | . | -1 | .
CC(C)(C)c1ccc(C(=O)NCCN2CCOCC2)cc1 | 27 | 24 | 9 | -4 | 2 | .
CSc1ccccc1C(=O)Nc1cccc(C)c1 | 44* | -5 | 37 | 20 | 4 | 30
O=C(Oc1ccc(OC(=O)c2ccco2)c(S(=O)(=O)c2ccc(Cl)cc2)c1)c1ccco1 | 49* | 20 | 32 | 25 | -1 | -6
CCC(=O)N[C@H]1CC[C@@H](CCn2cc(C3CC3)nn2)O[C@@H]1CO | . | . | . | . | 2 | .
Cc1[nH]nc2ncc(C(=O)c3cc(Cl)cc(Cl)c3O)cc12 | 63* | 13 | 43 | 34 | -12 | 31*
CC1(C(=O)NS(=O)(=O)C2CC2)CCCN(C(=O)c2ccc(F)cc2Cl)C1 (stereo unspecified) | . | . | . | . | 0 | .
C[C@@H]1CN([C@@H](C)CO)C(=O)CCCn2nncc2CO[C@H]1CN(C)Cc1cccnc1 | . | . | . | . | -1 | .
CC1C(=NO)C(C)C(c2ccccc2)NC1c1ccccc1 (stereo unspecified) | 18 | -18 | 5 | 22 | 0 | .
CCCCC(=O)NC(=S)Nc1ccccc1N1CCCCC1 | 44* | 16 | 44 | 37 | -2 | -33
